Inconclusive results are not listed. Activity calls are given as the source filed them. Unless noted, how the calls were made is not given here.
Assays:
[1] = qHTS profiling for inhibitors of Plasmodium falciparum (3D7) proliferation (AID 743322);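 further: infected erythrocytes exposed to compound for 72 h before lysis; 100% = DMSO vehicle wells and 0% = 0.29 µM artemisinin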; details: P. falciparum 3D7 proliferation; at 28.7 µM (top of the series) unless noted
Procedure, shortened: (§1)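 Parasite DNA was quantified by SYBR Green I fluorescence (ex 485, em 535 nm) after overnight lysis in saponin/Triton buffer at room temperature. Cultures at 0.3% parasitemia and 2.5% hematocrit were first exposed to compound for 72 h at 37 C; signals were normalised to artemisinin (0.29 uM) and vehicle wells.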

[2] = qHTS profiling for inhibitors of Plasmodium falciparum (DD2) proliferation (AID 743323); details: lower = more inhibition; at 28.7 µM (top of the series) unless noted
Procedure, shortened: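 Parasite proliferation measured via DNA-dye fluorescence, as uninfected erythrocytes lack DNA. Cultures at 0.3% parasitemia and 2.5% hematocrit incubated 72 h with compound; signal scaled between vehicle and 0.29 uM artemisinin wells.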

[3] = qHTS profiling for inhibitors of Plasmodium falciparum (HB3) proliferation (AID 743324; active means well fitted curve in the direction sought with a large enough effect; an effect the other way counts as inactive or inconclusive;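 further: 100% = DMSO vehicle wells and 0% = artemisinin-treated control wells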); details: Plasmodium falciparum HB3 blood-stage proliferation; at 28.7 µM (top of the series) unless noted
Procedure, shortened: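 SYBR Green fluorescence (485 ex/535 em) of lysed cultures, incubated overnight at room temperature in the dark, quantifies parasite DNA. Infected erythrocytes at 0.3% parasitemia and 2.5% hematocrit were exposed 72 h; values normalized to DMSO and 0.29 uM artemisinin controls.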

[4] = qHTS profiling of the MIPE4 collection as inhibitors of Plasmodium falciparum (3D7) proliferation (AID 743344);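 further: scaled between DMSO vehicle wells and 0.29 µM artemisinin as full inhibition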; details: P. falciparum 3D7 in erythrocytes, SYBR Green DNA fluorescence, 72 h; at 28.5 µM (top of the series) unless noted
Procedure, shortened: as §1

[5] = qHTS profiling of the MIPE4 collection as inhibitors of Plasmodium falciparum (DD2) proliferation (AID 743345); details: P. falciparum Dd2 in erythrocytes, SYBR Green DNA, 72 h; at 28.5 µM (top of the series) unless noted
Procedure, shortened: as §1

[6] = qHTS profiling of the MIPE4 collection as inhibitors of Plasmodium falciparum (DD2) proliferation (Rep 2) (AID 743346); details: P. falciparum Dd2 in erythrocytes, SYBR Green DNA, 72 h; at 28.5 µM (top of the series) unless noted
Procedure, shortened: as §1

[7] = qHTS profiling of the MIPE4 collection as inhibitors of Plasmodium falciparum (HB3) proliferation (AID 743347);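 further: plate controls were DMSO vehicle wells for no effect and artemisinin wells for full effect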; details: P. falciparum HB3 in erythrocytes, SYBR Green DNA, 72 h; at 28.5 µM (top of the series) unless noted
Procedure, shortened: as §1

[8] = High-throughput drug toxicity screening in the BPDCN cell line Gen2.2 (AID 1224824); details: Gen2.2 BPDCN cells; at 45.8 µM (top of the series) unless noted;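 further: cells exposed to compounds for 48 h before reading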
Procedure, shortened: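 Gen2.2, 500 cells/well, phenol red-free RPMI/10% FBS/Pen-Strep; 48 h cpd, 37 °C/5% CO2; CTG lum, 15 min RT. Norm: DMSO = 100%, bortezomib 9.2 uM final = 0%.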

[9] = High-throughput drug toxicity screening in the BPDCN cell line Cal-1 (AID 1224825); details: Cal-1 BPDCN cell viability, qHTS; at 45.8 µM (top of the series) unless noted
Procedure, shortened: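 Viability of the BPDCN line Cal-1 is measured as ATP-based luminescence (CellTiter-Glo) following 48 h incubation with compounds. Percent activity uses DMSO-treated wells as 100% and 9.2 uM bortezomib as 0%.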

[10] = qHTS assay for measurement of the activity of small molecule inhibitors on Zika virus induced Caspase-3 activity in human iPSC derived neural progenitor cells (hNPCs) (AID 1224857; active means well fitted curve in the direction sought with a large enough effect; an effect the other way counts as inactive or inconclusive; further: % of control where 0% means no effect; nearly all actives have a fitted effect of over 65% in size)
Procedure, shortened: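 Cells were plated at 350 per well and grown 16 to 20 hours. Compound pretreatment lasted one hour, after which ZIKV (2 FFU/cell) was added for 6 hours. Percent inhibition was normalized between uninfected and infected controls.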

[11] = qHTS assay for measurement of the activity of small molecule inhibitors on Zika virus induced Caspase-3 activity in human astrocytoma cells (AID 1224859; active means well fitted curve in the direction sought with a large enough effect; an effect the other way counts as inactive or inconclusive;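 further: plate controls were ZIKV-infected untreated cells for no effect and uninfected cells for full effect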)
Procedure, shortened: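 Percent inhibition of virus-induced caspase-3/7 signal is calculated against uninfected and ZIKV-infected control cells. Cells are SNB-19, infected at 2 FFU/cell for 6 h after 1 h compound exposure.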

[12] = qHTS Screen of the MIPE 4.0 Collection Against Ewings Sarcoma (RDES) (AID 1259252; active means well fitted curve in the direction sought with a large enough effect; an effect the other way counts as inactive or inconclusive; further: nearly all actives have a fitted effect of over 35% in size; further: potency means the concentration at half of the fitted maximal effect)
Procedure, shortened: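 Compound titrations go onto adherent log-phase cells 4 h after seeding, incubate 48 h at 37C, then CellTiter-Glo luminescence reports viability relative to DMSO and cell-free controls.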

[13] = qHTS Assay for Identifying Gametocytocidal Compounds (AID 743244; active means well fitted curve in the direction sought with a large enough effect; an effect the other way counts as inactive or inconclusive;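 further: on the % scale 0 is the no-effect control and ±100 the full control effect; actives lower the fluorescent signal which means gametocytes are killed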); details: P. falciparum 3D7 stage III-V gametocytes, alamarBlue, 72 h; max response: stronger effect = lower value
Procedure, shortened: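 3D7 gametocytes, stages III–V, 20,000/well; cpd 72 h, 37 °C/5% CO2; + alamarBlue 24 h; fluor. Ex 525/Em 598.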

SMILES | remaining parasite growth % (stronger effect = lower value) [1] | activity, percent of control [2] | remaining proliferation (% of control), lower = more inhibition [3] | parasite growth, % of DMSO control [4] | parasite growth remaining, % of DMSO control (lower = more inhibition) [5] | parasite growth, % of control (lower = inhibition) [6] | growth, % of control [7] | cell viability, % of control (lower = more cytotoxic) [8] | viability (% of control) [9] | Potency [10] | Potency [11] | Potency [12] | max response [13]
CC(=O)NCCC(=O)N[C@@H](CCC(N)=O)C(=O)N[C@@H](CO)C(=O)N[C@@H](CCC(N)=O)C(=O)N[C@@H](CCC(N)=O)C(=O)N[C@H](C(=O)N[C@@H](Cc1ccccc1)C(=O)N[C@]1(C)CCCCCCC=CCCC[C@@](C)(C(=O)N[C@@H](CCC(N)=O)C(=O)N[C@@H](CC(N)=O)C(N)=O)NC(=O)[C@H](CC(C)C)NC(=O)[C@H](CC(C)C)NC(=O)[C@@H](CCCNC(=N)N)NC(=O)[C@H](Cc2c[nH]c3ccccc23)NC(=O)[C@H](CC(C)C)NC(=O)[C@H](CC(N)=O)NC1=O)[C@H](C)O | 38.2% | 68.3% | 66.8% | 86.3% | 41.2% | 28.5% | 30.1% | 27% | 78.7% | inactive | inactive | 18.7 µM (active) | –
CC(C)(C)c1[nH]cnc1C=c1[nH]c(=O)c(=Cc2ccccc2)[nH]c1=O | – | – | – | 20.3% [at 57.5 µM] | – | 23.1% [at 57.5 µM] | 7.41% [at 57.5 µM] | 15.7% [at 92.2 µM] | 5.98% [at 92.2 µM] | inactive | inactive | inactive | -26.5% (inactive)
CCc1cc(-c2n[nH]c(C)c2-c2ccc3c(c2)OCCO3)c(O)cc1O | 99.3% | 90.4% | 74.6% | 49.4% | 57.9% | 31.5% | 39.1% | 7.68% | 9.12% | inactive | inactive | 9.35 µM (active) | -4.02% (inactive)
CN1CCN2c3ncccc3Cc3ccccc3C2C1 (stereo unspecified) | – | – | – | 85.3% | – | 50.4% | 75.6% | 260% | 112% | inactive | inactive | inactive | 6.21% (inactive)
O=C1NC(=O)C(c2cnc3ccccn23)=C1c1cn2c3c(cccc13)CN(C(=O)N1CCOCC1)CC2 | 49.3% | 63.3% | 10.8% | 22.1% | 88% | 59.2% | 54.5% | 36.5% | 24.4% | inactive | inactive | 5.26 µM (active) | –
CC1=C[C@@H]2[C@@H]([C@@H](O)C[C@@]3(C)[C@H]2C[C@@H](C)[C@]3(O)C(=O)CO)[C@@]2(C)Cc3cnn(-c4ccccc4)c3C=C12 | 0.407% | -0.0711% | 0.0764% | 33.4% | 8.93% | 46.9% | 11.6% | 24.4% | 32.5% | inactive | inactive | 23.5 µM (active) | -28.3% (inactive)
CN1CCN(c2ncc(-c3cc(Cl)cc(Cl)c3Cl)c(N)n2)CC1 | – | – | – | – | – | – | – | 54.8% | 22.1% | inactive | inactive | inactive | –
O=C1C(CCC(O)c2ccc(F)cc2)C(c2ccc(O)cc2)N1c1ccc(F)cc1 (stereo unspecified) | 18.4% | 83.7% | 64.8% | 33.5% | 77% | 36.6% | 33.2% | 88.9% | 93.3% | inactive | inactive | inactive | 8.66% (inactive)

Source: PubChem BioAssay (NCATS)
